According to the supplement of paper PMC10849652:
About 8,800 targets were measured; listed, in parts, are those with a hit and a random draw of the rest. About 0.5% of all pairs of compound and target were hits. Values without a mark were called inactive.

How the values were obtained:
Assay in all cases: log2 fold change, soluble protein after heating vs DMSO (PISA); higher = thermal stabilisation; K562 lysate, 10 uM; active = over 0.2 and 3.5 SD of the protein, either way, in both replicates (recomputed)
nilotinib = compound: Cc1cn(-c2cc(NC(=O)c3ccc(C)c(Nc4nccc(-c5cccnc5)n4)c3)cc(C(F)(F)F)c2)cn1 [nilotinib]
In short: (§1)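 Soluble protein was defined as the supernatant remaining after 21,000xg for 90 min, following pooling of heated aliquots and adjustment to 0.5% NP-40 at 4°C. Before that, crude K562 extract at 1 mg/mL protein in PBS pH 7.4 with 1 mM MgCl2 was treated with 10 μM compound for 30 min and heated for 3 min across 48°C-58°C. Quantification used TMTpro 16plex LC-MS/MS with channel sums equalised, and values are log-two fold changes in thermal stability relative to solvent controls from duplicates.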

[1] = compound: Cc1nc(Nc2n[nH]c3c2CN(C(=O)N[C@H](CN(C)C)c2ccccc2)C3(C)C)c2sccc2n1
In short: as §1

dasatinib = compound: Cc1nc(Nc2ncc(C(=O)Nc3c(C)cccc3Cl)s2)cc(N2CCN(CCO)CC2)n1 [dasatinib]
In short: as §1

[2] = compound: Cc1ncc(-c2ccnc(Nc3ccc(S(C)(=O)=O)cc3)n2)n1C(C)C
In short: as §1

[3] = compound: Cn1cc(-c2ccc3c(c2)CCN3C(=O)Cc2cccc(C(F)(F)F)c2)c2c(N)ncnc21
In short: as §1

quisinostat = compound: Cn1cc(CNCC2CCN(c3ncc(C(=O)NO)cn3)CC2)c2ccccc21 [quisinostat]
In short: as §1

tipifarnib = compound: Cn1cncc1[C@@](N)(c1ccc(Cl)cc1)c1ccc2c(c1)c(-c1cccc(Cl)c1)cc(=O)n2C [tipifarnib]
In short: as §1

[4] = compound: NC(=O)Nc1cc(-c2cccc(F)c2)sc1C(=O)N[C@H]1CCCNC1
In short: as §1

[5] = compound: NC(=O)c1cnc(N[C@@H]2CCCC[C@@H]2N)nc1Nc1cccc(-n2nccn2)c1
In short: as §1

[6] = compound: NC1(c2ccc(-c3nc4ccn5c(=O)[nH]nc5c4cc3-c3ccccc3)cc2)CCC1
In short: as §1

Sequence of UniProt Q0ZGT2 (Q0ZGT2 whole entry, looked up): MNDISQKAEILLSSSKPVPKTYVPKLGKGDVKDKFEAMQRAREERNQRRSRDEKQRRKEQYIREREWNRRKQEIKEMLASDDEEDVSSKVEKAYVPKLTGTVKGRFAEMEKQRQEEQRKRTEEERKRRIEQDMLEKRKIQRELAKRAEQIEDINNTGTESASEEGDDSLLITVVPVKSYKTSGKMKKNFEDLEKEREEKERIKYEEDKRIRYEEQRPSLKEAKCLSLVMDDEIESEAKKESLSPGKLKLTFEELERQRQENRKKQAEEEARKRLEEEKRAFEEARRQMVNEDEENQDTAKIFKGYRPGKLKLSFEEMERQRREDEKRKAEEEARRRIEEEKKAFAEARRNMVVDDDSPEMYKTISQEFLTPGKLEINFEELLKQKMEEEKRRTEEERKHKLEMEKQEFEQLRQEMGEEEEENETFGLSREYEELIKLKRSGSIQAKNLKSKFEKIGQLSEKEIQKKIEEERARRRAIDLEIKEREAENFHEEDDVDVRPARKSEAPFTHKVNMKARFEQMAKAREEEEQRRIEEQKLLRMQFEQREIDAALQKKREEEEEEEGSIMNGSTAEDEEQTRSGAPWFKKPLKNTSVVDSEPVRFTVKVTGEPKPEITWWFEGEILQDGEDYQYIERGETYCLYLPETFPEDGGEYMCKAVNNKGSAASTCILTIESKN
Sequence of UniProt Q4G0N4 (Q4G0N4 whole entry, looked up): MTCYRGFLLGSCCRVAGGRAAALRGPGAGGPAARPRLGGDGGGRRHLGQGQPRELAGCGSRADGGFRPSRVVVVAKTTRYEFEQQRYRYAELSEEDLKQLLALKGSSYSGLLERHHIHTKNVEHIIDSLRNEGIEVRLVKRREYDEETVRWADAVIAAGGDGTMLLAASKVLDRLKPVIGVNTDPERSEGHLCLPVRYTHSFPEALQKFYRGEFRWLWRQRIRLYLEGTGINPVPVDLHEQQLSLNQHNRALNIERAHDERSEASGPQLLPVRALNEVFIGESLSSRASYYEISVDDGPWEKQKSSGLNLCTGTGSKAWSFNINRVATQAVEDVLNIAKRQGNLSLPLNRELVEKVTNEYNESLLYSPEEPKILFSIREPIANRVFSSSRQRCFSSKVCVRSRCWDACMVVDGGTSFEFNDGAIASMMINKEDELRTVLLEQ
Sequence of UniProt Q13330 (Q13330 whole entry, looked up): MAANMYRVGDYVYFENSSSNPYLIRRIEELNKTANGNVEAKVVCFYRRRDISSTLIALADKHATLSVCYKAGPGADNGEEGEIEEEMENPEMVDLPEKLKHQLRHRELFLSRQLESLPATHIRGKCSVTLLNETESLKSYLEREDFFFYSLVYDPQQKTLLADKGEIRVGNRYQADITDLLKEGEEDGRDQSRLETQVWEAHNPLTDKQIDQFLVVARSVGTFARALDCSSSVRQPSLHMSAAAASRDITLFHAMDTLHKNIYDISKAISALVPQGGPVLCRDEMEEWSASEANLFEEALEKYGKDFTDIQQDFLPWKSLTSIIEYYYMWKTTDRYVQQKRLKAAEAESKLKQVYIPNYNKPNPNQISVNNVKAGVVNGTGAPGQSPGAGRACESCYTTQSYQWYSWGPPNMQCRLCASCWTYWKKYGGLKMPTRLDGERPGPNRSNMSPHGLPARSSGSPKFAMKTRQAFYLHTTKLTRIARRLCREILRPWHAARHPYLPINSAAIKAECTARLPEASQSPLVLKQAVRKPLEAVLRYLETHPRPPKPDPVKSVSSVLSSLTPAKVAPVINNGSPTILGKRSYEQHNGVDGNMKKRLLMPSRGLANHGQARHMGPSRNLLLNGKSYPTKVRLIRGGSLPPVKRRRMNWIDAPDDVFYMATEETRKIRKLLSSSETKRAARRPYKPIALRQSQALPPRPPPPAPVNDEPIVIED
Sequence of UniProt O43913 (O43913 whole entry, looked up): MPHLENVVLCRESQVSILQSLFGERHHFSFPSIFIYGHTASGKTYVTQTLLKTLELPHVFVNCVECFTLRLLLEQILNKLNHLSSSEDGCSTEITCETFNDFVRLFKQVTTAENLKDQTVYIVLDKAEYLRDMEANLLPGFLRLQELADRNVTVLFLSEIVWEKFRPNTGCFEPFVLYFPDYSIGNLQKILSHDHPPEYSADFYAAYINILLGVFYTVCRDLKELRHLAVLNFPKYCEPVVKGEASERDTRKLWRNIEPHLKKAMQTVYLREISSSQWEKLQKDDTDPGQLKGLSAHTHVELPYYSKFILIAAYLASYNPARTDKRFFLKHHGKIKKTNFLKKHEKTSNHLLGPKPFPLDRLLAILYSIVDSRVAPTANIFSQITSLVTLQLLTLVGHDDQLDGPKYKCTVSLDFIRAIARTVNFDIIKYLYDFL
Sequence of UniProt Q9UFN0 (Q9UFN0 whole entry, looked up): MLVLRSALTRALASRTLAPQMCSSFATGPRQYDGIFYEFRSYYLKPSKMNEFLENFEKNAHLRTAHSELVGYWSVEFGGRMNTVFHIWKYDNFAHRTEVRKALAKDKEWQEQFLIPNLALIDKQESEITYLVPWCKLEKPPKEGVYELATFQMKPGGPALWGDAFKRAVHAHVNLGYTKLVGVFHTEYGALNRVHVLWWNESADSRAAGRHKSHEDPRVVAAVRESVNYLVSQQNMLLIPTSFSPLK
Sequence of UniProt Q13416 (Q13416 whole entry, looked up): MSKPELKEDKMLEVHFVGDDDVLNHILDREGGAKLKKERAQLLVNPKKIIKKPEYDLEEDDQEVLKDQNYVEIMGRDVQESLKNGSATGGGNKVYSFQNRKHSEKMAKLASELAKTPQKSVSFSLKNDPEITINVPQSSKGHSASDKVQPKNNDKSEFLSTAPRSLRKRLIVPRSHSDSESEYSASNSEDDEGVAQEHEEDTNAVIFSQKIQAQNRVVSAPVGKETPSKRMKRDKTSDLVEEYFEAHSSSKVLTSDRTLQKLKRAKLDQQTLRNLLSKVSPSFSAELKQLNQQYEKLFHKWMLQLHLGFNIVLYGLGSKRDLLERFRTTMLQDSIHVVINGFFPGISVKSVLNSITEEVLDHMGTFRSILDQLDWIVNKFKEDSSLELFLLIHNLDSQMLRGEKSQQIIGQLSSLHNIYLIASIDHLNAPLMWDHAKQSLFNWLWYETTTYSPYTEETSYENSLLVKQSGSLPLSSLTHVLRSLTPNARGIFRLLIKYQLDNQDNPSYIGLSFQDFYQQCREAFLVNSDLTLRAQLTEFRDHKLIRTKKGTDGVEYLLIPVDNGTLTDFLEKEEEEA
Sequence of UniProt Q5VZE5 (Q5VZE5 whole entry, looked up): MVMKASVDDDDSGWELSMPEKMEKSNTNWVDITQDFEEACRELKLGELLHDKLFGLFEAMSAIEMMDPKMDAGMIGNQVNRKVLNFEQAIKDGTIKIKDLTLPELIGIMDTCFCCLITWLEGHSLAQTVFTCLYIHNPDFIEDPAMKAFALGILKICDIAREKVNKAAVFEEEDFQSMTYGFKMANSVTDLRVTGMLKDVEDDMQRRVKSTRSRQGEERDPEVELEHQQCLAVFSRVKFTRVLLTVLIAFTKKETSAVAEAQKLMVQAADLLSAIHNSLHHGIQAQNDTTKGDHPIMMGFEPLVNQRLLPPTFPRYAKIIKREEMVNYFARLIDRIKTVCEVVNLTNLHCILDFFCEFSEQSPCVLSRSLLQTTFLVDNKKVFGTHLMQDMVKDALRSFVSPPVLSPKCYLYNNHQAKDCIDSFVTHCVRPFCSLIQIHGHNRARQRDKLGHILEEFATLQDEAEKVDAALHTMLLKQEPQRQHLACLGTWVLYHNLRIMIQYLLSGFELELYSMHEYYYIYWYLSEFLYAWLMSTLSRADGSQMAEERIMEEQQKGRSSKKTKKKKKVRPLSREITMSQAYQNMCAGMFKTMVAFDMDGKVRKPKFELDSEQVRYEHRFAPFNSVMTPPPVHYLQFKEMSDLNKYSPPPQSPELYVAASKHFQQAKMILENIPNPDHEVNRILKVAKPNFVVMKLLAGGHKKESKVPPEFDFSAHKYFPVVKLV
Sequence of UniProt Q96DH6 (Q96DH6 whole entry, looked up): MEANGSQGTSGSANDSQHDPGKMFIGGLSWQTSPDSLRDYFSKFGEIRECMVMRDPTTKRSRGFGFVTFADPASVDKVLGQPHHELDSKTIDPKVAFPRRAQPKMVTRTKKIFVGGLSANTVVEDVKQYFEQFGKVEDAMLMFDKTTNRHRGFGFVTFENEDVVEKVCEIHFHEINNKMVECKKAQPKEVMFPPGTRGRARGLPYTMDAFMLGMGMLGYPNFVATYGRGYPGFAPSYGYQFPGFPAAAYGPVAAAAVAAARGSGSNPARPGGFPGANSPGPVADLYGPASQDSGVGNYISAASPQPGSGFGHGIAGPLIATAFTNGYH
Sequence of UniProt P84157 (P84157 whole entry, looked up): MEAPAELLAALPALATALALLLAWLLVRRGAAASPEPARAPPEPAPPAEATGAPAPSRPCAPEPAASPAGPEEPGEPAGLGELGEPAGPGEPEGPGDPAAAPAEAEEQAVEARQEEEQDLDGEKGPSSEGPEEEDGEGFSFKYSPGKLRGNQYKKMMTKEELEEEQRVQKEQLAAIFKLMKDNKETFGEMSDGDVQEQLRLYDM
Sequence of UniProt Q9BRA0 (Q9BRA0 whole entry, looked up): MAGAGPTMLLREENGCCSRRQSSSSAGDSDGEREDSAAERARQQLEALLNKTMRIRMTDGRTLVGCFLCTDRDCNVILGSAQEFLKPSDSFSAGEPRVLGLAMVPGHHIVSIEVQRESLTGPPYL
Sequence of UniProt Q9UHQ1 (Q9UHQ1 whole entry, looked up): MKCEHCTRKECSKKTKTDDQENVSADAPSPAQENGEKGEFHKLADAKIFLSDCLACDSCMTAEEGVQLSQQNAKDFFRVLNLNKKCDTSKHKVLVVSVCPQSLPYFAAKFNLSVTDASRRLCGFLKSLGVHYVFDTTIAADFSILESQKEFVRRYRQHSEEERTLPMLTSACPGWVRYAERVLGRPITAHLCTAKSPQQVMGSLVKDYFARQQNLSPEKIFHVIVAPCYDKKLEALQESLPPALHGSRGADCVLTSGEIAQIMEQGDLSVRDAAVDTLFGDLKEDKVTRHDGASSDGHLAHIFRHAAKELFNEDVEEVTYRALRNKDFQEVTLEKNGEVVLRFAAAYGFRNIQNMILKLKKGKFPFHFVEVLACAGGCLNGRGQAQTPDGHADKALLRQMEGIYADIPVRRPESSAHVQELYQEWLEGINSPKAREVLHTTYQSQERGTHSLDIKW

Target | log2 fold change (nilotinib) | log2 fold change [1] | log2 fold change (dasatinib) | log2 fold change [2] | log2 fold change [3] | log2 fold change (quisinostat) | log2 fold change (tipifarnib) | log2 fold change [4] | log2 fold change [5] | log2 fold change [6]
MSI2 (UniProt Q96DH6) | -0.089 | 0.011 | 0.01 | 0.009 | 0.049 | 0.023 | -0.057 | 0.029 | 0.028 | -0.016
NFATC1 (UniProt O95644) | -0.048 | -0.055 | 0.014 | 0.014 | 0.037 | -0.097 | 0.006 | 0.042 | -0.002 | -0.058
NIPSNAP3A (UniProt Q9UFN0) | 0.001 | 0.016 | 0.028 | 0.008 | -0.054 | -0.053 | 0.015 | 0.007 | -0.052 | -0.025
MTMR6 (UniProt Q9Y217) | -0.04 | 0.063 | -0.036 | -0.026 | -0.076 | -0.116 | -0.024 | 0.086 | -0.007 | -0.032
ORC5 (UniProt O43913) | -0.043 | -0.004 | -0.047 | 0.019 | 0.098 | -0.107 | -0.004 | 0.098 | 0.047 | -0.073
NIPBL (UniProt Q6KC79) | 0.06 | -0.002 | -0.037 | 0.019 | 0.091 | -0.043 | 0.014 | 0.02 | 0.003 | 0.018
MXRA7 (UniProt P84157) | -0.307 | 0 | 0.03 | -0.202 | -0.034 | -0.069 | -0.006 | 0.1 | -0.078 | -0.003
OSBPL1A (UniProt Q9BXW6) | -0.07 | -0.02 | -0.044 | -0.051 | -0.027 | -0.147 | 0.015 | 0 | -0.024 | -0.388 (active)
MTA1 (UniProt Q13330) | 0.042 | 0.01 | -0.023 | 0.033 | 0.005 | -0.089 | -0.03 | 0.052 | -0.033 | -0.004
NOSTRIN (UniProt Q8IVI9) | -0.015 | -0.02 | -0.022 | 0.03 | 0.01 | -0.031 | -0.008 | 0.01 | -0.018 | 0.064
NPM3 (UniProt O75607) | -0.039 | -0.012 | 0.065 | 0.049 | 0.024 | -0.024 | -0.027 | 0.019 | 0.03 | -0.029
NADK2 (UniProt Q4G0N4) | 0.022 | 0.002 | -0.016 | -0.008 | -0.022 | 0.017 | 0.008 | -0.032 | 0.029 | 0.03
NAA38 isoform 2 (UniProt Q9BRA0) | -0.024 | 0.059 | -0.014 | -0.007 | 0.001 | 0.03 | -0.03 | 0.027 | 0.016 | -0.019
NARF (UniProt Q9UHQ1) | -0.029 | 0.011 | 0.01 | -0.031 | 0.014 | -0.03 | -0.062 | 0.017 | -0.079 | 0.005
NAA35 (UniProt Q5VZE5) | -0.019 | 0.014 | -0.005 | 0.009 | 0.01 | -0.075 | 0.034 | 0.001 | -0.035 | 0.016
PANK4 (UniProt Q9NVE7) | 0.028 | -0.006 | -0.086 | -0.006 | 0.003 | -0.054 | 0.009 | 0.038 | -0.003 | -0.045
MTHFD1, A0A384N5Y3 | 0.005 | -0.018 | -0.081 | -0.008 | 0.032 | -0.044 | -0.02 | 0.039 | 0.008 | -0.017
NEBL (UniProt O76041) | -0.024 | 0.019 | 0.089 | 0.032 | -0.007 | -0.045 | 0.008 | -0.065 | -0.018 | -0.03
ORC2 (UniProt Q13416) | 0 | 0.009 | -0.036 | -0.014 | -0.004 | -0.016 | 0.004 | 0.095 | -0.004 | -0.029
MRPL53 (UniProt Q96EL3) | -0.04 | 0.026 | -0.018 | 0.015 | 0.06 | 0.02 | -0.034 | -0.041 | -0.006 | 0.031
MYLK (UniProt Q15746) | 0.138 | -0.197 |  | -0.108 |  | 0.048 | -0.035 | -0.175 | 0.079 | 
MUC5AC (UniProt P98088) | 0.02 | 0.048 |  | 0.128 |  |  | -0.593 (active) |  |  | 
NEXN (UniProt Q0ZGT2) | -0.022 | -0.011 | 0.043 | -0.051 | 0.027 |  | -0.043 |  | -0.149 | -0.002
